Only some compounds are listed: those with a hit (about 0.81% of all), similar ones and a draw of the others.
SRC3 inh – SRC3 coactivator transcriptional activity inhibitors, primary screen, cell-based, luminescence; HEK293 GAL4-SRC3 luciferase reporter; inhibition, % at 3.6 µM; 0.17% of 360,000 active; AID 588352, 2011;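 active = inhibition above a per-campaign cutoff, the mean of all compounds plus 3 SD, cut at about 60% in these data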;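 also: 0% = DMSO-treated cells and 100% = gossypol-treated cells at 36 µM; higher means less SRC3-driven luciferase light from the GAL4 reporter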
SRC2 inh – inhibition of GAL4-SRC2 driven luciferase reporter, primary screen, SRC2 inhibitor project, cell-based, luminescence. Nuclear receptor coactivator 2 (Homo sapiens), Q15596. HEK293 GAL4-SRC2 luciferase reporter. inhibition, % at 9 µM. 0.17% of 370,000 active. AID 651957, 2012;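 active = inhibition above the mean inhibition of all tested compounds plus 3 SD, set per campaign, cut at about 52% in these data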;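 also: 0% = DMSO treated cells and 100% = cells given Gossypol at 36 µM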
NCOA1 inh – SRC1 coactivator transcriptional activity inhibitors, primary screen, cell-based, luminescence | Nuclear receptor coactivator 1 (Homo sapiens), Q15788 | HEK293 GAL4-SRC1 luciferase reporter | inhibition, % at 3.6 µM | 0.12% of 360,000 active | AID 588354, 2011;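 active = inhibition above the campaign mean plus 3 SD, with each screening campaign given its own cutoff, cut at about 60% in these data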;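 also: 0% = DMSO treated cells and 100% = gossypol at 36 µM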
NR2F2 inh – NR2F2 transcriptional activity inhibitors, primary screen, cell-based, luciferase reporter, HEK293T, luminescence; HEK293T NGFI-A luciferase reporter; inhibition, % at 8.6 µM; 0.7% of 370,000 active;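 active = inhibition above a per-plate cutoff, mean inhibition of test wells between control levels plus 3 SD, cut at about 38% in these data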;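 also: cells cotransfected with COUP-TFII expression vector driving the NGFI-A reporter; 0% = median of COUP-TF2 test wells and 100% = reporter-only cells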
LRH-1 inv ag – LRH-1 (NR5A2) inverse agonists, primary screen, cell-based, luminescence, HEK293T, StAR-luciferase reporter | 0.13% of 360,000 active | AID 602396, 2012 | inhibition, % at 3.6 µM | LRH-1 transfected, 24 h | Nuclear receptor subfamily 5 group A member 2 (Homo sapiens), O00482;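 active = inhibition above the mean inhibition of all tested compounds plus 3 SD, cut at about 73% in these data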;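 also: 0% = DMSO wells and 100% = reporter-only cells lacking LRH-1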
Target sequence (O00482 whole entry, looked up): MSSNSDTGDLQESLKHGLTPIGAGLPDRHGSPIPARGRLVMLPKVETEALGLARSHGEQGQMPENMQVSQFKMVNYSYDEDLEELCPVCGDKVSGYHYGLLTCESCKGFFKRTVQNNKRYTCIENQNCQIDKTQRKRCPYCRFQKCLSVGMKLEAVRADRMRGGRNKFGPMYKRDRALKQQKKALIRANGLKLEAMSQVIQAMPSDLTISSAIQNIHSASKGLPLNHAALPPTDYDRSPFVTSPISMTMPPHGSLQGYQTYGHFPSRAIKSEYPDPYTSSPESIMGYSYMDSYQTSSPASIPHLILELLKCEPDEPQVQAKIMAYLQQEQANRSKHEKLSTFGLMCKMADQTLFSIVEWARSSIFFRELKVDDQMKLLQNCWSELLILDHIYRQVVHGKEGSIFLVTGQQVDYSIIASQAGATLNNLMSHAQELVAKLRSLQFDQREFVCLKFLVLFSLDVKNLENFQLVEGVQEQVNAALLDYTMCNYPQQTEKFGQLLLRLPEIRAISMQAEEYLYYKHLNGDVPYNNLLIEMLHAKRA
Gal4-VP16 ctr – Gal4-VP16 luciferase reporter inhibitors, counter-screen for COUP-TFII antagonist project, cell-based, luminescence, HEK293. shares compounds with NR2F2 inh. inhibition, % at 8.5 µM. 25% of 2,500 active. AID 687007, 2013; in the data active = inhibition above about 13%
COUP-TFII conf – NR2F2 transcriptional activity inhibitors, confirmation, cell-based, luciferase reporter, HEK293, triplicate. shares compounds with NR2F2 inh. HEK293 NGFI-A luciferase reporter, luminescence. inhibition, % at 8.5 µM. 45% of 2,500 active. AID 687008, 2013;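 active = mean inhibition over three repeats above a set limit taken from the earlier primary screen, cut at about 38% in these data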;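 also: 100% = cells given the luciferase reporter alone without the COUP-TF2 vector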
* marks the source's active call; other numbers are inactive results; . = not tested or not shown.

SMILES	SRC3 inh	SRC2 inh	NCOA1 inh	NR2F2 inh	LRH-1 inv ag	Gal4-VP16 ctr	COUP-TFII conf
Cc1cc(C)nc(SCC(=O)Nc2ccnc3ccccc23)n1	34.1	26.5	26.9	64.6*	35.2	2.8	59.7*
CC(=O)Nc1cccc(-c2ccnc3c2CC(C)(C(=O)NCc2ccc(N(C)C)cc2)O3)c1 (stereo not drawn)	6.9	3.4	9.0	13.5	26.3	.	.
CN(CCc1ccccc1)C(=O)c1ccc(NC(=O)Cc2ccc(NC(=O)C3CCCN(C(=O)CCc4ccccc4)C3)cc2)cc1 (stereo not drawn)	31.9	21.0	19.9	72.7*	54.4	3.0	71.5*
CN(C)S(=O)(=O)n1cnc([C@@H]2[C@H]3C(=O)OC[C@@H]3C[C@@]23N=CN(Cc2ccccc2)C3=O)c1	-18.7	-3.5	3.0	8.6	-2.5	.	.
O=c1c2[nH]c3ccccc3c2ncn1CCC1=CCCCC1	-36.2	-25.3	-20.9	-8.4	-16.1	.	.
CCOC(=O)[C@]12CCC=C1N(Cc1ccc(Cl)cc1Cl)C(=O)[C@H](CC(=O)NCC1CCCCC1)C2	.	14.5	.	5.0	-15.9	.	.
COc1cccc(-c2nnc3n2N=C(C(C)(C)C)CS3)c1	66.3*	73.3*	66.7*	44.7*	45.7	26.8*	41.4*
COc1ccc(-c2oc3ccc(N4CCOCC4)cc3c2C#CCO)cc1	46.8	11.2	32.0	71.4*	55.6	5.0	53.4*
O=C1CSc2ccc(C(=O)Nc3cccc(S(=O)(=O)Nc4ccc(Br)cc4)c3)cc2N1	16.9	37.4	-25.2	74.5*	-3.2	0.2	32.4
COC(=O)c1cc(S(=O)(=O)NCC2CCN(Cc3cccc(Cl)c3)CC2)c[nH]1	-7.3	-17.8	-9.7	-13.4	10.2	.	.
COc1cccc2sc3ccc(C#CC4(O)CCCCC4)cc3c(=O)c12	-74.4	-51.4	-76.7	-20.2	-147.4	.	.
Cc1cc(Cl)ccc1OCC(=O)Nc1ccncc1	-0.2	-4.7	-8.9	40.2*	21.6	-27.5	22.9
O=C1C(=O)c2cccnc2-c2ncccc21	91.1*	94.0*	89.0*	103.2*	104.0*	96.8*	111.7*
COc1ccc(C(=O)N2CCC(Oc3cccnc3)CC2)c(OC)c1	.	-32.5	.	-1.1	.	.	.
COc1cccc(Oc2ccc(S(=O)(=O)N3CCOCC3)cc2[N+](=O)[O-])c1	2.6	-6.1	-7.4	44.2*	-3.6	-9.0	0.1
COc1cccc(/C=N/NC(=O)c2ccccc2N(Cc2ccccc2)S(=O)(=O)c2ccccc2)c1OC	-2.8	-6.7	-3.5	11.6	7.9	.	.
COC(C[C@@H]1O[C@@H]1[C@@H](O)COCc1ccccc1)OC	4.9	9.6	-3.9	-2.4	-30.6	.	.
CCCc1cc(=O)n2nc(N3CCC(C(=O)N4CCN(c5ccc(OC)cc5)CC4)CC3)sc2n1	4.3	14.6	-3.2	56.1*	53.7	11.5	64.4*
Cc1cccc(NC(=O)c2ccc(C3SCC(=O)N3CCc3ccccc3)cc2)c1 (stereo not drawn)	6.1	27.9	10.0	45.4*	-8.9	4.3	12.2
COc1ccc(OCCN2CCN(S(=O)(=O)c3ccccc3C#N)CC2)cc1	15.6	8.8	-1.7	14.8	12.7	.	.
O=C(c1cc(COc2cccc3cnccc23)on1)N1CCCC(CCCO)C1 (stereo not drawn)	13.2	14.5	24.0	70.6*	47.7	11.5	76.4*
Cc1ccc(NC(=O)CN2CCC(NC(=O)c3ccccc3F)CC2)cc1C	-24.2	4.5	-10.7	8.2	8.7	.	.
COc1ccc(Nc2ccnc3ccccc23)cc1	37.1	40.7	37.3	40.4*	0.1	-10.1	13.0
COCCn1c(C)cc(C(=O)CSc2ccc(NC(C)=O)cc2)c1C	-12.7	-18.8	-9.5	-12.8	-1.2	.	.
O=C(Nc1ccccc1)c1cc(C2CCCN(C(=O)c3ccccc3)C2)on1 (stereo not drawn)	-50.9	-27.3	-27.3	-12.4	-1.7	.	.
SMILES	SRC3 inh	SRC2 inh	NCOA1 inh	NR2F2 inh	LRH-1 inv ag	Gal4-VP16 ctr	COUP-TFII conf
COc1cccc2c(NCc3ccccc3)nc(-n3c(N)nc4ccccc43)nc12	.	.	.	100.4*	.	48.6*	17.7
CCOC(=O)c1c(C)[nH]c(C(=O)OCC(=O)Nc2ccc(Cl)cn2)c1C	-5.8	-6.2	-8.2	3.4	-3.6	.	.
CC(C)(C)c1ccc(C(=O)Nc2ccc(Oc3cccnc3)nc2)cc1	13.4	17.2	23.1	64.0*	21.1	-7.9	61.5*
CCOC(=O)CNC(=O)CSc1nnc(-c2ccc(C(C)(C)C)cc2)n1-c1ccc(Cl)cc1	.	-7.0	.	13.4	.	.	.
Cc1cc(-c2ccccc2)n2ncc(-c3ccccc3)c2n1	7.6	3.2	-34.8	8.5	-45.1	.	.
Cc1cc(C)nc(/N=C(\N)Nc2ccc(CC(=O)OC(C)C)cc2)n1	19.4	5.0	31.1	50.8*	29.7	1.2	18.3
Cc1ncccc1C(=O)N1CCCC(c2cc(C(=O)Nc3ccc(C(C)(C)C)cc3)no2)C1 (stereo not drawn)	-2.6	6.0	-1.2	40.0*	19.1	-11.1	-4.8
Cc1nn(C)cc1CNC(=O)c1cc2n(n1)C(C(F)(F)F)CC(c1cccs1)N2 (stereo not drawn)	13.0	-8.0	0.9	29.1	14.9	.	.
CCCC(=O)N1CCCC(c2cc(C(=O)Nc3ccccc3)no2)C1 (stereo not drawn)	30.3	22.1	28.1	43.9*	28.7	-66.9	33.6
C[C@H](CO)N1C[C@H](C)[C@H](CN(C)Cc2cncnc2)Oc2cc(Br)ccc2S1(=O)=O	-24.2	-21.9	8.4	7.6	-9.0	.	.
O=C(NC1CCCCC1)C1CCN(C(=O)c2ccc(Cl)cc2)CC1	-0.5	-2.2	5.0	-12.3	-3.3	.	.
O=C(CSc1nnc(COc2ccccc2)n1-c1ccccc1)Nc1ccc(S(=O)(=O)Nc2nccs2)cc1	.	-2.1	.	-11.8	.	.	.
COCC1CCCCN1C(=O)c1cc(COc2ccc3ncccc3c2)on1 (stereo not drawn)	22.3	28.1	-0.5	44.1*	29.4	6.3	57.2*
O=C(CSc1nnnn1C1CC1)N1CCN(c2cccc(Cl)c2)CC1	-15.8	19.8	7.4	27.1	-8.1	.	.
Clc1ccc(-c2noc(CSc3nnc(-c4ccncc4)n3-c3ccccc3)n2)cc1	34.7	25.8	-3.4	64.8*	9.7	-3.3	12.7
Cc1cccc(-n2ncc3c2CCCC3NC(=O)c2ccncc2)c1C (stereo not drawn)	18.4	5.4	30.9	63.8*	49.3	1.6	48.7*
Cc1cc(C(=O)CSc2nnc(N)s2)c(C)n1Cc1cccs1	-97.6	-2.3	-82.8	-21.8	-128.2	.	.

Compound activity: PubChem BioAssay, The Scripps Research Institute Molecular Screening Center
